Values without a mark were called inactive. Results filed as inconclusive are left out. A call without a number means that no potency is given here. Activity calls are given as the source filed them. Unless noted, calls follow the shape of the dose curve; as a rule, active = well fitted curve in the direction sought with a large enough effect; inconclusive = small, poorly fitted or top-dose-only effect, or another doubt; inactive = no such curve, though single readings can be large; an effect the other way counts as inactive or inconclusive.
Assays:
[1] = target: Luciferin 4-monooxygenase (Photinus pyralis) (UniProt P08659); assay: Biochemical firefly luciferase enzyme assay for NPC (AID 624030);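 also: purified P. pyralis luciferase at 10 nM with luciferin and ATP substrate; nearly all actives have a fitted effect of over 70% in size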; conditions: purified P. pyralis luciferase, luminescence, 5 min; series mostly up to 58.6 µM
Summary of the method: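 Purified P. pyralis luciferase at 10 nM in 50 mM Tris Acetate (final), luminescence read within 5 minutes of enzyme addition to compounds. Activity normalised to PTC124 versus DMSO; concentration-response curves classed by r2, magnitude and activity.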

[2] = S16 Schwann cell PMP22 intronic element firefly luciferase assay (AID 624032); conditions: S16 rat Schwann cells, PMP22 element FLuc, 24 h; series mostly up to 57.5 µM; also: nearly all actives have a fitted effect of over 30% in size
Summary of the method: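 Rat S16 Schwann cells stably carrying firefly luciferase driven by a PMP22 intronic element, in 10% FBS, treated 24 h at 37 C. ONE-Glo luminescence normalized to PTC124 control and DMSO (0%); curves classed by r2, magnitude and activity.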

[3] = target: Androgen receptor (Homo sapiens) (UniProt P10275); assay: qHTS assay for small molecule agonists of androgen receptor signaling (AID 588515; active = well fitted curve in the direction sought with a large enough effect in the signal ratio, with a control signal flat; the % refers to the signal ratio); conditions: AR-UAS-bla HEK293, beta-lactamase ratio, agonist 16 h; stronger effect = higher value
Summary of the method: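 Stimulation of an AR-responsive β-lactamase reporter in GripTite HEK293 cells was measured after 16 h compound exposure at 37 °C, via CCF4 fluorescence after 2 h RT. EC50 from Hill fits, normalized to R1881 at 30 nM.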

[4] = target: Androgen receptor (Homo sapiens) (UniProt P10275); assay: qHTS assay for small molecule antagonists of androgen receptor signaling (AID 588516; active = well fitted curve in the direction sought with a large enough effect in the signal ratio, with a control signal flat, not every such curve was filed as active; the % refers to the signal ratio); conditions: AR-UAS-bla HEK293, beta-lactamase ratio, antagonist mode, 16 h; series mostly up to 76.8 µM
Summary of the method: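 Compounds tested in titration against 10 nM R1881 in AR-responsive bla reporter HEK 293 cells; CCF4 fluorescence (460/530 nm) after 16 h exposure gave IC50 and efficacy.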

[5] = target: ATP-dependent 6-phosphofructokinase (Trypanosoma brucei brucei) (UniProt O15648); assay: qHTS Assay to Find Inhibitors of T. brucei phosphofructokinase: hit validation (AID 492961);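 also: luminescence reports ADP formed as PFK phosphorylates fructose-6-phosphate with ATP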; conditions: T. brucei PFK, ADP-Glo luminescence; series mostly up to 51.4 µM
Summary of the method: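 Compounds titrated; %activity normalized to 0x and 1x enzyme controls, curve-fitted. Readout: ADP-Glo luminescence after 45 min room-temperature reaction of 1.25 nM PFK, 0.1 mM ATP, 0.5 mM F6P, pH 8.0.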

W2 = assay: qHTS profiling for inhibitors of Plasmodium falciparum proliferation (AID 504749); also: potency is read from the fitted curve at half-maximal effect; nearly all actives have a fitted effect of over 60% in size; conditions: P. falciparum in erythrocytes, SYBR Green DNA, 72 h; series mostly up to 28.7 µM
Summary of the method: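 SYBR Green fluorescence (ex 485 nm, em 535 nm) reports parasite DNA after 72 h compound exposure of infected red cells at 0.3% parasitemia, 2.5% hematocrit; signal normalized to 0.29 uM artemisinin and vehicle wells.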

[6] = target: DNA dC->dU-editing enzyme APOBEC-3G (Homo sapiens) (UniProt Q9HC16); assay: qHTS for inhibitors of Vif-A3G interactions: Validation (AID 588379); conditions: Vif-A3G protein interaction assay; series mostly up to 46.1 µM
Summary of the method: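 Yellow fluorescence (Ex 488, Em 500-530) of Vif-coexpressing HeLa A3G-eYFP cells, scanned by Acumen cytometer, reports blocked A3G degradation. Cells plated at 700/well overnight at 37 deg C before compound addition, then a further overnight compound incubation at 37 deg C.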

Androgen receptor (Homo sapiens), sequence (P10275 whole entry, looked up): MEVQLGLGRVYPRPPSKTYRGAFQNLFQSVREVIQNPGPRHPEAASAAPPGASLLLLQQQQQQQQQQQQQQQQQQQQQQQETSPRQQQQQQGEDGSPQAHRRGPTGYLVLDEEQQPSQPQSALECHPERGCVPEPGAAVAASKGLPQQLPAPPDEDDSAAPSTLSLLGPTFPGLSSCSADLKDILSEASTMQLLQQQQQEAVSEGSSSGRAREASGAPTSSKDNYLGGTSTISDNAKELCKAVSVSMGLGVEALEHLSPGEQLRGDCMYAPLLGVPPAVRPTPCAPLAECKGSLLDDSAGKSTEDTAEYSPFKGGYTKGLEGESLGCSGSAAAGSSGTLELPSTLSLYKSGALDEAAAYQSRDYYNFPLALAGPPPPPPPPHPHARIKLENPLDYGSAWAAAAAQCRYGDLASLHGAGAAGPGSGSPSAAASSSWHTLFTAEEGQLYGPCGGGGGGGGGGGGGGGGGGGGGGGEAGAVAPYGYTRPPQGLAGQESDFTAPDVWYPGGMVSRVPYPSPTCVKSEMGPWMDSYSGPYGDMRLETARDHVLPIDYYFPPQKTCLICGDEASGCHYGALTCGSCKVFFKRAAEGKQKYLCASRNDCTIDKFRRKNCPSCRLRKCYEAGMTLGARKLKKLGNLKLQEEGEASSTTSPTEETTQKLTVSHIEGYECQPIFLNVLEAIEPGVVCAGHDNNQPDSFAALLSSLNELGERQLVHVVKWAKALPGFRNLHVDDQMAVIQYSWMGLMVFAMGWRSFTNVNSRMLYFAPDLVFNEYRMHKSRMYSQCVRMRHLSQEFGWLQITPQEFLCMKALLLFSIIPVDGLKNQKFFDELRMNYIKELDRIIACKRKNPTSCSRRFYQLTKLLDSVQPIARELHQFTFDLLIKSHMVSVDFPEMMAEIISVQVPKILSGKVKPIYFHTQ
ATP-dependent 6-phosphofructokinase (Trypanosoma brucei brucei), sequence (O15648 whole entry, looked up): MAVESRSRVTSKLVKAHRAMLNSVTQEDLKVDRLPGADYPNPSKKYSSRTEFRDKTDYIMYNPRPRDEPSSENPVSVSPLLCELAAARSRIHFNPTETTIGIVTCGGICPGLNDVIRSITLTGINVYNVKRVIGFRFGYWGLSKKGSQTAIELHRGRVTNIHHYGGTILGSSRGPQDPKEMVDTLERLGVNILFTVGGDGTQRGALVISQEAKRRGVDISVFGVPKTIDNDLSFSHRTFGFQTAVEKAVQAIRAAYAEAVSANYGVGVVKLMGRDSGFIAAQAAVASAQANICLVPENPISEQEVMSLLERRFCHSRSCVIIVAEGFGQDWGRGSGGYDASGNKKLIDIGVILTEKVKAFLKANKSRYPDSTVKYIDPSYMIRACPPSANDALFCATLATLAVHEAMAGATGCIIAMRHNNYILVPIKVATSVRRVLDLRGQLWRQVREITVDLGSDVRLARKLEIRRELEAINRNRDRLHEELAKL
Luciferin 4-monooxygenase (Photinus pyralis), sequence (P08659 whole entry, looked up): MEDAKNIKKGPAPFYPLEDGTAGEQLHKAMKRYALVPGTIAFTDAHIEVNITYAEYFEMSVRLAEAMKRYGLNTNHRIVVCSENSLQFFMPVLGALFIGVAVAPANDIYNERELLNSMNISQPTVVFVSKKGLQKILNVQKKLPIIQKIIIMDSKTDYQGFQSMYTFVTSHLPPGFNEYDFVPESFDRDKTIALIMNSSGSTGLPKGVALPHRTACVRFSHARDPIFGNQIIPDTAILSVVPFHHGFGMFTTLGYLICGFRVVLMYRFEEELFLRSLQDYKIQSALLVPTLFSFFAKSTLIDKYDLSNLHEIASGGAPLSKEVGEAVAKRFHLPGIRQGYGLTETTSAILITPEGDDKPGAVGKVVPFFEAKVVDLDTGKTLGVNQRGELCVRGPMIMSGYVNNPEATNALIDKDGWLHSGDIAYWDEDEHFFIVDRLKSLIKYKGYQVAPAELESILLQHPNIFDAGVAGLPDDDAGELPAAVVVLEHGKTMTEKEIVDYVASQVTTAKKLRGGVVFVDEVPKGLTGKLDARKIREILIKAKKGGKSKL
DNA dC->dU-editing enzyme APOBEC-3G (Homo sapiens), sequence (Q9HC16 whole entry, looked up): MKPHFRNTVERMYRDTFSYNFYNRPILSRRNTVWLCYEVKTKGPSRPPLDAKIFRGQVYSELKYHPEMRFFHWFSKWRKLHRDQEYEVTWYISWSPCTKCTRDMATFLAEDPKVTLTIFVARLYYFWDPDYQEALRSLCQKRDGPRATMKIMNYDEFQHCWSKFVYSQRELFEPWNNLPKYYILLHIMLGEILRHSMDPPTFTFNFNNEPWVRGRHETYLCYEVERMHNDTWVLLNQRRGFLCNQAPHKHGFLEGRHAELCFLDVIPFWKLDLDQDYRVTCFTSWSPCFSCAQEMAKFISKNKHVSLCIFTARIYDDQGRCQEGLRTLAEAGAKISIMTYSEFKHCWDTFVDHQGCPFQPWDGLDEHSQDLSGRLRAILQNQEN

## CN1[C@H]2CC(OC(=O)[C@H](CO)c3ccccc3)C[C@H]1[C@H]1O[C@H]12 (some centres not stated)
[1]
  Potency: inactive
[2]
  Potency: inactive

## CN(C)c1ccc(C2(c3ccc(N(C)C)cc3)OC(=O)c3cc(N(C)C)ccc32)cc1
[3]
  activation: 19.5%
[4]
  outcome: inactive

## CO[C@H]1/C=C/O[C@@]2(C)Oc3c(C)c(O)c4c(O)c(c5c(c4c3C2=O)NC2(CCN(CC(C)C)CC2)N=5)=NC(=O)/C(C)=C\C=C\[C@H](C)[C@H](O)[C@@H](C)[C@@H](O)[C@@H](C)[C@H](OC(C)=O)[C@@H]1C
[5]
  Potency: inactive
W2
  Potency: 4.78 µM (active)

## COc1cc2c(c(OC)c1OC)-c1ccc(OC)c(=O)cc1[C@H](NC(C)=O)CC2
[6]
  outcome: inactive

Source: PubChem BioAssay (NCATS)
